From PubChem BioAssay
Records with an inconclusive call do not appear. The source made the active and inactive calls.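 The calls were made as follows, unless noted: active = compound raises insulin release from rat beta cells at 5 mM glucose, no numeric limit stated; inactive = the rest.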

Columns and labels:
[1] = stimulators of insulin release from INS-1E, primary screen, cell-based, 5 mM glucose, NPC library (AID 1117329); conditions: rat INS-1E insulin secretion, at 10 µM, stronger effect = higher value
[2] = growth inhibition of GSK3B-pretreated HCT116 cells – cell-based, CellTiter-Glo, 0.2 to 20 µM (AID 1117336;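 active = compounds lowering colon cancer cell viability after pretreatment blocking the GSK3B kinase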); conditions: HCT116 viability after GSK3B inhibitor, at 20 µM, stronger effect = higher value
[3] = inhibition of endothelial tube formation, primary screen, imaging, VEGF stimulated, CD31 staining, tube area, NPC library (AID 1117340;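 active = compound that reduces growth-factor-driven endothelial tube area in a mixed cell culture, no cutoff stated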); conditions: VEGF-stimulated ADSC/ECFC co-culture, at 10 µM, stronger effect = higher value
[4] = GLP1 release stimulators, primary, NCI-H716, NPC library (AID 1117341;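 active = compound raises GLP1 secretion from the human gut endocrine cells, with no numeric limit stated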); conditions: NCI-H716 cells, at 10 µM, stronger effect = higher value
[5] = HCT116 colon cancer cell growth inhibition, primary screen, CellTiter-Glo luminescence, NPC library (AID 1117342;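 active = compounds that lower survival of HCT116 colon cancer cells in the luminescence readout, no numeric limit stated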); conditions: at 20 µM (top of the series)
[6] = reduced SW480 viability measured with CellTiter-Glo, NPC library, primary (AID 1117343;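 active = compounds that lower viability of the colon cancer cells in the luminescence readout, with no numeric limit stated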); conditions: CellTiter-Glo luminescence; at 20 µM (top of the series)
[7] = NPC library primary testing for decreased DLD-1 cell viability via CellTiter-Glo (AID 1117346;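 active = compounds that lower survival of DLD-1 colon cancer cells in the luminescence readout, no cutoff given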); conditions: DLD-1 viability, CellTiter-Glo luminescence; at 20 µM (top of the series)
[8] = modulation of C. elegans fzo-1 (AID 1259413; call rule not given here;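 also: fzo-1 mutant C. elegans worms in liquid wells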); conditions: C. elegans fzo-1 modulator screen, mean read-out; stronger effect = higher value
[9] = viability loss in pontine glioma line – cell-based, JHH-DIPG-1, MIPE4.0, CellTiter-Glo, qHTS, dose response (AID 1347062; cut-off not given, nearly all actives have AC50 up to about 27 µM;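 as to AC50: cells exposed to compound for two days before readout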); conditions: JHH-DIPG-1 viability, CellTiter-Glo ATP luminescence
[10] = viability loss in pontine glioma line – cell-based, SU-DIPG-IV, MIPE4.0, CellTiter-Glo, qHTS, dose response (AID 1347063; cut-off not given, nearly all actives have AC50 up to about 30 µM;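 also: compound exposure lasted 48 hours before the viability readout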); conditions: CellTiter-Glo ATP luminescence
[11] = tested on: Aerobactin synthetase IucA (Klebsiella pneumoniae); experiment: inhibition of K. pneumoniae IucA enzyme – biochemical, Tocris library, absorbance (AID 1345561; call rule not given here;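 also: 100% = enzyme without compound and 0% = no enzyme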); conditions: purified IucA enzyme assay, absorbance (OD) read-out; stronger effect = lower value;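 tested at 8 µM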
[12] = viability loss in pontine glioma line – cell-based, SU-DIPG-XVII, MIPE5.0, CellTiter-Glo, qHTS, dose response (AID 1347060; cut-off not given, nearly all actives have AC50 up to about 26 µM;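 as to AC50: cells exposed to compound for 48 hours before viability readout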); conditions: CellTiter-Glo ATP luminescence
[13] = viability loss in pontine glioma line – cell-based, SU-DIPG-XIII, MIPE5.0, CellTiter-Glo, qHTS, dose response (AID 1347064; cut-off not given, nearly all actives have AC50 up to about 23 µM;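 as to AC50: cells exposed to compound for 48 hours before the viability read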); conditions: CellTiter-Glo ATP luminescence
[14] = EMT-state selective cytotoxicity in co-culture – imaging, PC-3E GFP, TEM4-18 mCherry, primary screen (AID 1345086;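 active = compounds killing one labelled cell type while sparing the other, by normalised counts and ratio limits, not self-fluorescent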;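 as to all read-outs here: cells exposed to compound for 72 h before imaging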;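 as to red/green cell ratio (normalised): normalised mesenchymal count divided by normalised epithelial count so high means epithelial killing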); conditions: PC-3E GFP / TEM4-18 mCherry co-culture, imaging cell counts, at 1 µM; for red/green cell ratio (normalised): actives lie on both sides, counts scaled to control wells, 1 = unselective
[15] = viability loss in pontine glioma line – cell-based, SU-DIPG-XIII, MIPE4.0, CellTiter-Glo, qHTS, dose response (AID 1347061; cut-off not given, nearly all actives have AC50 up to about 37 µM;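 also: cells exposed to compound for 48 hours before readout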); conditions: CellTiter-Glo ATP luminescence
[16] = measured here: epithelial PC-3E GFP cell survival
[17] = measured here: mesenchymal TEM4-18 mCherry cell survival

Cc1c(O)cccc1C(=O)N[C@@H](CSc1ccccc1)[C@H](O)CN1C[C@H]2CCCC[C@H]2C[C@H]1C(=O)NC(C)(C)C
inactive: insulin secretion stimulation [1] 2.3% | GLP1 secretion stimulation [4] 7.9% | mean signal [8] 243
active: viability decrease [2] 117% | tube area decrease [3] 67.1% | inhibition of viability [5] 124% | viability decrease (inhibition) [6] 158% | viability decrease (inhibition) [7] 100% | AC50 [9] 20900 nM | AC50 [10] 20900 nM

NS(=O)(=O)Cc1noc2ccccc12
inactive: insulin secretion stimulation [1] -1.7% | viability decrease [2] -1.75% | tube area decrease [3] 3.7% | GLP1 secretion stimulation [4] 2.1% | inhibition of viability [5] 4.9% | viability decrease (inhibition) [6] 44.2% | viability decrease (inhibition) [7] 24.9% | mean signal [8] 260 | remaining activity [11] 96.2%

COc1cccc2c1C(=O)c1c(O)c3c(c(O)c1C2=O)C[C@@](O)(C(=O)CO)C[C@@H]3O[C@H]1C[C@H](N)[C@H](O)[C@H](C)O1
active: tube area decrease [3] 22.7% | viability decrease (inhibition) [6] 99.3% | viability decrease (inhibition) [7] 82.4% | AC50 [12] 235 nM | AC50 [9] 332 nM | AC50 [10] 418 nM | AC50 [13] 934 nM
inactive: insulin secretion stimulation [1] 4% | viability decrease [2] -114% | GLP1 secretion stimulation [4] 3% | inhibition of viability [5] 40.6% | mean signal [8] 234 | remaining activity [11] 110%

O=C(c1ccc(F)cc1)C1CCN(CCn2c(=S)[nH]c3ccccc3c2=O)CC1
active: viability decrease [2] 63.4% | inhibition of viability [5] 69.7% | viability decrease (inhibition) [6] 69.7% | viability decrease (inhibition) [7] 59.8%
inactive: insulin secretion stimulation [1] -1.4% | tube area decrease [3] -7.4% | GLP1 secretion stimulation [4] 3.7% | mean signal [8] 246 | remaining activity [11] 106%

C/C=C1\[C@H]2C=C(C)C[C@]1(N)c1ccc(=O)[nH]c1C2
1.18: normalised cell number [14, 17]
0.97: normalised cell number [14, 16]
inactive: insulin secretion stimulation [1] 1.5% | viability decrease [2] 10.5% | tube area decrease [3] 0.1% | GLP1 secretion stimulation [4] 3.9% | inhibition of viability [5] 3.1% | viability decrease (inhibition) [6] -14.7% | viability decrease (inhibition) [7] 0.1% | red/green cell ratio (normalised) [14] 1.22

CC(C)c1ccc2oc3nc(N)c(C(=O)O)cc3c(=O)c2c1
inactive: insulin secretion stimulation [1] 3.2% | viability decrease [2] 8.7% | tube area decrease [3] 0% | GLP1 secretion stimulation [4] 0.3% | inhibition of viability [5] -17% | viability decrease (inhibition) [6] 17.9% | viability decrease (inhibition) [7] -27.9% | mean signal [8] 242 | outcome [15] | outcome [9] | outcome [13]

Clc1ccc2nsnc2c1NC1=NCCN1
inactive: insulin secretion stimulation [1] 0.4% | viability decrease [2] 1.1% | tube area decrease [3] -9.7% | GLP1 secretion stimulation [4] 2.7% | inhibition of viability [5] 11.7% | viability decrease (inhibition) [6] 8% | viability decrease (inhibition) [7] 6% | mean signal [8] 249 | remaining activity [11] 113% | outcome [12] | outcome [15] | outcome [13]

NC(CS)C(=O)O (centres undefined)
inactive: insulin secretion stimulation [1] -0.5% | viability decrease [2] -0.35% | tube area decrease [3] 3.4% | GLP1 secretion stimulation [4] -1.7% | inhibition of viability [5] 16.7% | viability decrease (inhibition) [6] 34.5% | viability decrease (inhibition) [7] 32.7% | red/green cell ratio (normalised) [14] 0.99
0.99: normalised cell number [14, 17]
1: normalised cell number [14, 16]

COc1cc(C(=O)NS(=O)(=O)c2ccccc2C)ccc1Cc1cn(C)c2ccc(NC(=O)OC3CCCC3)cc12
active: viability decrease [2] 106% | tube area decrease [3] 44.5% | inhibition of viability [5] 106% | viability decrease (inhibition) [6] 120% | viability decrease (inhibition) [7] 98.2% | AC50 [10] 20900 nM
inactive: insulin secretion stimulation [1] 3.85% | GLP1 secretion stimulation [4] 19.5% | mean signal [8] 223 | outcome [12]

CC(C)(C)NC(=O)[C@@H]1CN(Cc2cccnc2)CCN1C[C@@H](O)C[C@@H](Cc1ccccc1)C(=O)N[C@H]1c2ccccc2C[C@H]1O
inactive: insulin secretion stimulation [1] 6.7% | viability decrease [2] -0.8% | tube area decrease [3] 7.2% | GLP1 secretion stimulation [4] 4.1% | inhibition of viability [5] 10% | viability decrease (inhibition) [6] -7.5% | viability decrease (inhibition) [7] -9.3% | mean signal [8] 283
active: AC50 [15] 1320 nM

NS(=O)(=O)c1cc2c(cc1Cl)NC(C1CC3C=CC1C3)NS2(=O)=O (centres undefined)
inactive: insulin secretion stimulation [1] -1% | viability decrease [2] -17% | tube area decrease [3] 2.9% | GLP1 secretion stimulation [4] -2.5% | inhibition of viability [5] -8.27% | viability decrease (inhibition) [6] 8.9% | viability decrease (inhibition) [7] -15.4% | red/green cell ratio (normalised) [14] 1.29 | remaining activity [11] 94.1%
1.23: normalised cell number [14, 17]
0.95: normalised cell number [14, 16]

CN(C)c1ccc2nc3ccc(=[N+](C)C)cc-3sc2c1
0.1: normalised cell number [14, 17]
inactive: insulin secretion stimulation [1] -1.1% | viability decrease (inhibition) [7] 44.2% | red/green cell ratio (normalised) [14] 0.68
0.15: normalised cell number [14, 16]
active: viability decrease [2] 98.6% | tube area decrease [3] 103% | GLP1 secretion stimulation [4] 280% | inhibition of viability [5] 97.8% | viability decrease (inhibition) [6] 65.3% | AC50 [12] 5900 nM | AC50 [15] 4690 nM | AC50 [9] 2960 nM | AC50 [10] 5900 nM | AC50 [13] 2630 nM

COc1cc(C(=O)OCCCN2CCCN(CCCOC(=O)c3cc(OC)c(OC)c(OC)c3)CC2)cc(OC)c1OC
0.76: normalised cell number [14, 16]
0.92: normalised cell number [14, 17]
active: insulin secretion stimulation [1] 79.2% | inhibition of viability [5] 77.6% | viability decrease (inhibition) [6] 92.3%
inactive: viability decrease [2] 38.2% | tube area decrease [3] 4.6% | GLP1 secretion stimulation [4] 7.5% | viability decrease (inhibition) [7] 24% | red/green cell ratio (normalised) [14] 1.21 | remaining activity [11] 90.6%

O=C(O)CSCC(=O)NC1CCSC1=O (centres undefined)
1.17: normalised cell number [14, 17]
inactive: insulin secretion stimulation [1] -1.9% | viability decrease [2] -4% | tube area decrease [3] -2.7% | GLP1 secretion stimulation [4] -0.3% | inhibition of viability [5] 9% | viability decrease (inhibition) [6] 15.2% | viability decrease (inhibition) [7] -4.25% | red/green cell ratio (normalised) [14] 1.25 | outcome [12] | outcome [15] | outcome [9] | outcome [10]
0.94: normalised cell number [14, 16]
